Screen size: about 5,500 compounds; about 2,000 (36%) were called active. Roughly 18% stayed inconclusive and do not appear here. Cut-off read from the data, not from the text of the source: active = normalized growth mostly below about 0.91 (no sharp cut-off); inconclusive = no clear call, values can overlap the other calls; inactive = mostly above about 0.92. Some of the results follow.
Assay: chemical genetic growth profiling, strain panel (AID 1159580);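 note: tested at 20 µM; growth read once vehicle control cultures reached saturation at 30 °C; 1 = growth at the plate median or of vehicle wells; lower values mean less growth of the strain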
Conditions: growth OD

Measured: normalized growth

COc1ccc(CCC(=O)c2c(O)cc(O[C@@H]3O[C@H](CO)C(O)[C@H](O)C3O[C@@H]3O[C@@H](C)[C@H](O)[C@@H](O)[C@H]3O)cc2O)cc1O (some centres not stated)
inactive: S. cerevisiae deletion strains, locus YJR075W, strain HOC1, hits give low values 0.996 | S. cerevisiae deletion strains, locus YKL009W, strain mrt4, hits give low values 1 | S. cerevisiae deletion strains, locus YKL068W, hits give low values 0.972 | S. cerevisiae deletion strains, locus YKL085W, strain MDH1 (second series), hits give low values 0.982 | S. cerevisiae deletion strains, locus YKL085W, strain MDH1, hits give low values 0.982 | S. cerevisiae deletion strains, locus YKL160W, strain elf1, hits give low values 1 | S. cerevisiae deletion strains, locus YKL190W, strain CNB1, hits give low values 0.999 | S. cerevisiae deletion strains, locus YKR001C, strain vps1, hits give low values 0.989 | S. cerevisiae deletion strains, locus YKR026C, strain gcn3, hits give low values 1.02 | S. cerevisiae deletion strains, locus YKR091W, strain srl3, hits give low values 1.01 | S. cerevisiae deletion strains, locus YLL001W, strain dnm1, hits give low values 1 | S. cerevisiae deletion strains, locus YLL026W, hits give low values 1.02 | S. cerevisiae deletion strains, locus YLL041C, strain sdh2, hits give low values 1.02 | S. cerevisiae deletion strains, locus YLR027C, strain aat2, hits give low values 1 | S. cerevisiae deletion strains, locus YLR039C, strain RIC1, hits give low values 0.982 | S. cerevisiae deletion strains, locus YLR058C, strain SHM2, hits give low values 1 | S. cerevisiae deletion strains, locus YLR102C, strain apc9, hits give low values 0.973 | S. cerevisiae deletion strains, locus YLR113W, strain HOG1, hits give low values 0.98 | S. cerevisiae deletion strains, locus YLR221C, strain rsa3, hits give low values 1.04 | S. cerevisiae deletion strains, locus YLR258W, strain gsy2, hits give low values 1.04 | S. cerevisiae deletion strains, locus YLR262C, strain YPT6 (second series), hits give low values 1.05 | S. cerevisiae deletion strains, locus YLR262C, strain YPT6, hits give low values 0.97 | S. cerevisiae deletion strains, locus YLR268W, strain sec22, hits give low values 0.95 | S. cerevisiae deletion strains, locus YLR320W, strain mms22, hits give low values 1.06 | S. cerevisiae deletion strains, locus YLR330W, strain CHS5, hits give low values 0.993 | S. cerevisiae deletion strains, locus YLR342W, strain FKS1 (second series), hits give low values 1.06 | S. cerevisiae deletion strains, locus YLR342W, strain FKS1, hits give low values 1.02 | S. cerevisiae deletion strains, locus YLR357W, strain rsc2, hits give low values 1.01 | S. cerevisiae deletion strains, locus YLR370C, strain arc18, hits give low values 1.01 | S. cerevisiae deletion strains, locus YLR371W, strain rom2, hits give low values 0.983 | S. cerevisiae deletion strains, locus YLR384C, strain iki3, hits give low values 1.04 | S. cerevisiae deletion strains, locus YLR418C, strain cdc73, hits give low values 0.985 | S. cerevisiae deletion strains, locus YML016C, strain PPZ1, hits give low values 1.01 | S. cerevisiae deletion strains, locus YML032C, strain rad52, hits give low values 0.966 | S. cerevisiae deletion strains, locus YML120C, strain ndi1, hits give low values 1.01 | S. cerevisiae deletion strains, locus YML124C, strain tub3, hits give low values 0.984 | S. cerevisiae deletion strains, locus YMR058W, strain fet3, hits give low values 1.03 | S. cerevisiae deletion strains, locus YMR078C, strain ctf18, hits give low values 0.989 | S. cerevisiae deletion strains, locus YMR125W, strain sto1, hits give low values 1.01 | S. cerevisiae deletion strains, locus YMR129W, hits give low values 1.02 | S. cerevisiae deletion strains, locus YMR205C, strain PFK2, hits give low values 1.02 | S. cerevisiae deletion strains, locus YMR223W, strain ubp8, hits give low values 1.01 | S. cerevisiae deletion strains, locus YMR231W, strain pep5, hits give low values 0.995 | S. cerevisiae deletion strains, locus YMR263W, strain SAP30, hits give low values 0.989 | S. cerevisiae deletion strains, locus YMR307W, strain GAS1, hits give low values 1.04 | S. cerevisiae deletion strains, locus YNL067W, strain RPL9B, hits give low values 0.989 | S. cerevisiae deletion strains, locus YNL071W, strain lat1, hits give low values 1.01 | S. cerevisiae deletion strains, locus YNL128W, strain TEP1, hits give low values 0.989 | S. cerevisiae deletion strains, locus YNL153C, strain GIM3, hits give low values 0.988 | S. cerevisiae deletion strains, locus YNL183C, strain NPR1, hits give low values 0.899 | S. cerevisiae deletion strains, locus YNL209W, strain ssb2, hits give low values 1.01 | S. cerevisiae deletion strains, locus YNL233W, strain BNI4, hits give low values 0.994 | S. cerevisiae deletion strains, locus YNL248C, strain rpa49, hits give low values 1.04 | S. cerevisiae deletion strains, locus YNL250W, strain rad50, hits give low values 0.979 | S. cerevisiae deletion strains, locus YNL271C, strain bni1, hits give low values 0.981 | S. cerevisiae deletion strains, locus YNL298W, strain CLA4, hits give low values 0.984 | S. cerevisiae deletion strains, locus YNL307C, strain MCK1, hits give low values 0.993 | S. cerevisiae deletion strains, locus YNL322C, strain KRE1 (second series), hits give low values 1.01 | S. cerevisiae deletion strains, locus YNL322C, strain KRE1, hits give low values 0.993 | S. cerevisiae deletion strains, locus YNR049C, strain mso1, hits give low values 1.02 | S. cerevisiae deletion strains, locus YNR052C, strain pop2, hits give low values 0.993 | S. cerevisiae deletion strains, locus YOL006C, strain TOP1, hits give low values 0.929 | S. cerevisiae deletion strains, locus YOL012C, strain htz1 1.02 | S. cerevisiae deletion strains, locus YOL147C, strain pex11, hits give low values 0.989 | S. cerevisiae deletion strains, locus YOR001W, strain rrp6, hits give low values 1.05 | S. cerevisiae deletion strains, locus YOR061W, strain CKA2, hits give low values 0.999 | S. cerevisiae deletion strains, locus YOR069W, strain VPS5, hits give low values 1 | S. cerevisiae deletion strains, locus YOR070C, strain gyp1, hits give low values 1 | S. cerevisiae deletion strains, locus YOR080W, strain dia2, hits give low values 1.03 | S. cerevisiae deletion strains, locus YOR083W, strain WHI5, hits give low values 1 | S. cerevisiae deletion strains, locus YOR106W, strain vam3, hits give low values 0.992 | S. cerevisiae deletion strains, locus YOR136W, strain idh2, hits give low values 0.99 | S. cerevisiae deletion strains, locus YOR144C, strain elg1, hits give low values 0.977 | S. cerevisiae deletion strains, locus YOR184W, strain ser1, hits give low values 0.985 | S. cerevisiae deletion strains, locus YOR231W, strain MKK1, hits give low values 0.97 | S. cerevisiae deletion strains, locus YOR265W, strain rbl2, hits give low values 1.02 | S. cerevisiae deletion strains, locus YOR270C, strain vph1, hits give low values 1.07 | S. cerevisiae deletion strains, locus YOR290C, strain snf2, hits give low values 0.965 | S. cerevisiae deletion strains, locus YOR316C, strain cot1, hits give low values 0.967 | S. cerevisiae deletion strains, locus YPL051W, strain arl3, hits give low values 1.02 | S. cerevisiae deletion strains, locus YPL055C, strain LGE1, hits give low values 0.982 | S. cerevisiae deletion strains, locus YPL078C, strain atp4, hits give low values 0.989 | S. cerevisiae deletion strains, locus YPL106C, strain sse1, hits give low values 1.02 | S. cerevisiae deletion strains, locus YPL240C, strain hsp82, hits give low values 1.02 | S. cerevisiae deletion strains, locus YPL241C, strain CIN2, hits give low values 0.993 | S. cerevisiae deletion strains, locus YPL256C, strain CLN2, hits give low values 0.962 | S. cerevisiae deletion strains, locus YPR119W, strain clb2, hits give low values 0.975 | S. cerevisiae deletion strains, locus YPR141C, strain kar3, hits give low values 0.986 | S. cerevisiae deletion strains, locus YPR163C, strain tif3, hits give low values 0.985 | S. cerevisiae deletion strains, locus YPR167C, strain met16, hits give low values 0.97 | S. cerevisiae deletion strains, strain wtn01, hits give low values 1 | S. cerevisiae strains, strain wild type, hits give low values 0.995

Source: PubChem BioAssay AID1159580 (chemical genetic matrix, 2015)
